Source: PubChem BioAssay (National Center for Advancing Translational Sciences (NCATS))
HPGD inh: HPGD (human) dehydrogenase inhibition; 4.3% of 150,000 active; purified HPGD, NADH fluorescence kinetic, PGE2 substrate; P15428; Potency, µM, without a hit: at the highest dose activity change, negative = inhibition, hits mostly inhibitors; AID 894; also: potency is read from the fitted curve at half-maximal effect
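NADH formation kinetics: reaction with 30 uM PGE2 and 1 mM NAD+ (final), 20 nM enzyme, Tris-HCl pH 8 with Tween 20, after 15 min compound preincubation at room temperature. Fluorescence change, last versus first of five reads.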
ALDH1A1 block: ALDH1A1 (human) enzyme inhibition; P00352; Purified ALDH1A1, NADH fluorescence, propionaldehyde substrate; Potency, µM (titrated, usually from 75.3 µM), without a hit: top-dose activity, negative = inhibition, most hits filed as inhibitors; 7.3% of 220,000 active; AID 1030;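 also: potency is read from the fitted curve at half-maximal effect; plate controls were no enzyme wells and a reference inhibitor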
Target sequence (P00352 whole entry, looked up): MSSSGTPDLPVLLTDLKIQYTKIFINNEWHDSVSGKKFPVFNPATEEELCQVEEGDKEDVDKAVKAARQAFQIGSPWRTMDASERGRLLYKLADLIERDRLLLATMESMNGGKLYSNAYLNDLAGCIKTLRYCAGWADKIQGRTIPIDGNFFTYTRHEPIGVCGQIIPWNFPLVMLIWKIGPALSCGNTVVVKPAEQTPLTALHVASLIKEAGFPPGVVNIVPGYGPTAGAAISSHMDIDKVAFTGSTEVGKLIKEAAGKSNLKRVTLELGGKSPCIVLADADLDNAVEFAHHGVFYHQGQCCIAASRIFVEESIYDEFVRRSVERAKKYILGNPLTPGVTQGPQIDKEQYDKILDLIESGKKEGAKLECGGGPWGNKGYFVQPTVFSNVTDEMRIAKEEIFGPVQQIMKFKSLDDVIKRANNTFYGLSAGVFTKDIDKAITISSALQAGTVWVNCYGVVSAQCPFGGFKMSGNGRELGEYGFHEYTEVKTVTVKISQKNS
PNC assembly inh: inhibitors of perinucleolar compartment assembly. PC3M PTB-GFP, PNC prevalence imaging, 16 h; hits give low values. activity change (PNC), negative = inhibition, % at 10 µM. 3.1% of 140,000 active;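 active = readout at or below -70, meaning at least 70% loss of cells showing the perinucleolar compartment, a nuclear body marking cancer cells; inconclusive = readout between -30 and a set limit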;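 also: plate controls were DMSO wells for no effect and camptothecin positive control wells for full effect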
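Compounds are pinned in duplicate onto adhered PC3M cells stably expressing GFP-tagged PTB and incubated 16 h at 37 C. Cells are then fixed, nuclei stained with Hoechst, and PNC-positive cells counted.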
An asterisk follows results filed as active; ? = inconclusive; nt = no result given; [ ] = remark or other dose. Rows were chosen to be rich in hits. Some 11% of all compounds tested hit in one or more screens of this group. Unless noted, calls follow the shape of the dose curve; as a rule, active = well fitted inhibition curve with a large enough effect (not every such curve was filed as active); inconclusive = small, poorly fitted or top-dose-only effect, or another doubt; inactive = no such curve, though single readings can be large or run the other way. Unless noted, % is scaled to controls: 0 for no effect and ±100 for the full control effect.

SMILES	HPGD inh	ALDH1A1 block	PNC assembly inh
CCOC(=O)c1c(NC(=O)CSc2ncnc3ccccc23)sc(C)c1C	-15%	14µM*	19
S=c1[nH]nc(-c2ccccn2)n1/N=C/c1c(Cl)cccc1Cl	nt	18µM*	nt
COc1ccc(CCNS(=O)(=O)c2cccc(C(=O)O)c2)cc1OC	-9%	-5%	8
CCOC(=O)CSc1nnc(-c2ccc(OC)cc2)n1CC	-5%	2.5µM*	15
COc1cccc(C2SCC(=O)N2c2ccc(Br)cc2)c1OC (stereo unspecified)	-5%	1%	-4
COC(=O)c1ccccc1NC(=O)CSc1nnc(-c2ccncc2)o1	-21%	18µM*	4
C/C(=N/NC(=O)CSc1nc2ccccc2s1)c1ccncc1	nt	20µM*	nt
Nc1ccc(N(CCO)CCO)cc1	nt	16µM*	nt
CCOC(=O)C1=C(c2ccccc2)NC(SCC(=O)NC2CCCCC2)=C(C#N)C1c1ccco1 (stereo unspecified)	-28%	18µM*	30
COc1ccc(/C=N/NC(=O)c2ccc(Br)cc2)c(OC)c1	nt	-1%	nt
CC(OC(=O)c1snc(C(=O)NC2CCCCC2)c1N)C(=O)NC1CCCCC1 (stereo unspecified)	?	?	-25
O=C(c1ccco1)N1CCC[C@@]2(CCN(c3ccccn3)C2)C1	-28%	?	nt
COc1ccc(S(=O)(=O)N(CC(=O)N2CCOCC2)Cc2ccccc2)cc1	-16%	?	23
COc1cc(C(=O)Nc2ccc(S(=O)(=O)N(C)c3ccccc3)cc2)cc(OC)c1OC	-16%	-4%	?
O=C(O)c1cc(S(=O)(=O)NCC2CCCO2)ccc1Cl (stereo unspecified)	-3%	-1%	52
O=C(Oc1ccc(Br)cc1C(=S)N1CCCC1)c1ccccc1F	25µM*	11µM*	-28
c1coc(CN(Cc2ccco2)c2ncnc3c2oc2ccccc23)c1	?	?	9
CCOC(=O)C1(Cc2ccc(OC)cc2)CCN(C(=O)CN2CCCCC2=O)CC1	nt	2%	nt
CCn1c(SCC(=O)N2CCOCC2)nc2c(c1=O)SC(C)C2 (stereo unspecified)	-11%	2%	-100*
CC1(C)C(=O)C(c2ccccc2)=C2CN3C(=O)N(CCc4ccccc4)C(=O)C3(Cc3ccc(C(F)(F)F)cc3)C=C21 (stereo unspecified)	-18%	-1%	nt
CCSc1nc2c(sc3ccccc32)c(=O)n1C(C)C	-12%	-3%	-27
CCN(CC)S(=O)(=O)c1ccc(C(=O)NC(C)(C)C)cc1	nt	1%	nt
CC(=O)c1c(C(C)=O)c(C)n(C2CCCCC2)c1C	1%	1%	-5
O=C(NCCc1ccccc1)c1ccc(Br)o1	?	?	0
Oc1ccc(Cl)cc1-c1cc(-c2ccccc2)n[nH]1	16µM*	4%	-12
SMILES	HPGD inh	ALDH1A1 block	PNC assembly inh
CCN1CCN(CCCNC(=O)c2csc3c2CCCCC3)CC1	-7%	-1%	122
CCC(O)CNC(=O)NC(=C(Cl)Cl)c1ccc(C)c(F)c1 (stereo unspecified)	-14%	3.5µM*	-2
Cn1cc(SCC(=O)N2CCOCC2)c2ccccc21	-13%	4%	-108*
COc1ccccc1NC(=O)C1=C(C)NC2=C(C(=O)CC(c3ccc(OC)c(OC)c3)C2)C1c1coc2ccccc2c1=O (stereo unspecified)	-23%	-9%	-27
COc1ccc2c(c1)C(=O)[C@@H](OC(=O)Nc1cc(OC)c(OC)c(OC)c1)[C@H](c1ccc(OC)c(Br)c1)O2	-4%	2%	nt
COC(=O)CN1C(=O)N/C(=C/c2cc3c(cc2OC)OCO3)C1=O	nt	7.9µM*	nt
COC(=O)N/N=C/c1sc(N2CCCCC2)nc1-c1cccs1	nt	25µM*	nt
Fc1cc(F)c2nc(N3CCCCC3)sc2c1	-30%	?	29
CCOc1ccccc1CNS(=O)(=O)c1ccc2c(c1)oc(=O)n2C	-11%	-8%	-24
O=C(O)c1ccc(CNCc2ccccc2)cc1	-13%	6%[13.5 µM]	nt
COc1ccc(CN2CCN(C(=O)c3cccs3)CC2)c(OC)c1OC	-11%	18µM*	-16
O=C(CCNS(=O)(=O)c1cccc2nonc12)NCCc1ccc(Cl)cc1	-5%	20µM*	25
O=C1C2C3C=CC(C3=C(c3ccccc3)c3ccccc3)C2C(=O)N1Cc1ccccc1 (stereo unspecified)	40µM*	1.1µM*	-16
COC(=O)c1ccccc1NC1=C/C(=N\S(=O)(=O)c2cccs2)c2ccccc2C1=O	?	3.2µM*	-22
CC(C)(C)c1ccc(-c2conc2N)cc1	-12%	-7%	?
CSc1ccccc1NC(=O)COc1ccc(Cl)cc1	28µM*	-13%	-10
CCc1nc(SCC(=O)c2ccc(C)c(C)c2)n[nH]1	?	?	18
Cc1cnnn1-c1cccc([N+](=O)[O-])c1	nt	5%	nt
Cn1c(CCNC(=O)c2ccco2)nc2cc(NS(=O)(=O)c3ccc(Cl)cc3)ccc21	-8%	-5%	?
COC1C=CC23c4cc5c(cc4CN(CC2O)C3C1)OCO5 (stereo unspecified)	-6%	0%	nt
COc1ccc(S(=O)(=O)Cc2ccc(C(=O)NCc3ccc(F)cc3)o2)cc1	-16%	-7%	30
S=C(Nc1cccc(Cl)c1)NC1CCCCC1	-16%	3%	72
COc1ccc(-n2cnnc2SCc2csc(-c3ccccc3)n2)cc1	-11%	-2%	10
Cc1c(NC(=O)COC(=O)COc2ccc(Nc3ccccc3)cc2)c(=O)n(-c2ccccc2)n1C	nt	22µM*	nt
COc1ccc(CNC(=O)c2ccc(Br)cc2)cc1	nt	8%	nt
SMILES	HPGD inh	ALDH1A1 block	PNC assembly inh
CCn1c(/C=C/c2c[nH]c3ccccc23)nc2ccccc2c1=O	nt	-11%	nt
CSCCC(NC(=O)c1ccccc1)C(=O)O (stereo unspecified)	nt	5%	nt
COc1ccc(Cl)cc1NC(=O)COC(=O)c1cc(NS(=O)(=O)c2cccs2)ccc1O	-9%	-9%	80
O=C(CSc1cccc[n+]1[O-])Nc1cc2c(cc1Cl)C(=O)c1ccccc1C2=O	-19%	8.9µM*	19
CC(C)N(C(=O)c1sc2cc([N+](=O)[O-])ccc2c1Cl)C(C)C	28µM*	?	17
O=C(NC(=S)NC1CCSC1=O)c1ccccc1 (stereo unspecified)	-7%	2%	12
CC(C)[C@H](NC(=O)C1CCCC1)c1nc2ccccc2[nH]1	nt	-7%	nt
COC(=O)c1ccccc1NC(=O)c1cc2ncc(Br)cn2n1	-27%	-4%	39
CCCc1cc(=O)c2c(O)ccc(OC)c2o1	nt	2%	nt
Oc1ccc(/C=N/N=C(c2ccccc2)c2ccccc2)c(O)c1O	16µM*	7.1µM*	-28
